Results: PubChem BioAssay
For part of these data: Measured potencies and affinities stand elsewhere. Activity calls are given as the source filed them.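 The calls were made as follows, unless noted: active = fitted half-maximal concentration within the tested range, moderate curve steepness, significant signal drop, and little compound fluorescence or bead-linkage interference; inactive = the rest.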

Tests used:
[1] = biological target: Cell division control protein 42 homolog (Homo sapiens) (UniProt P60953); assay: inhibition of fluorescent GTP binding to constitutively active Cdc42 – biochemical, multiplex bead flow cytometry, Bodipy-FL-GTP, dose response (AID 1333;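 active = fitted half-maximal concentration within the tested dose range, moderate curve steepness, a statistically real signal drop, and little compound fluorescence or tag-binding interference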)
Cell division control protein 42 homolog (Homo sapiens), sequence (P60953 whole entry, looked up): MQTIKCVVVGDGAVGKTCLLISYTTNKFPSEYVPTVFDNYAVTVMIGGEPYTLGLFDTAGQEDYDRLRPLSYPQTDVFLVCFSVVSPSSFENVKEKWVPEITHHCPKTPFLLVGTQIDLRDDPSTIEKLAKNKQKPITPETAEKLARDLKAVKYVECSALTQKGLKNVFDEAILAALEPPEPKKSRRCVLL

[2] = biological target: Cell division control protein 42 homolog (Homo sapiens) (UniProt P60953); assay: inhibition of fluorescent GTP binding to wildtype Cdc42 – biochemical, multiplex bead flow cytometry, Bodipy-FL-GTP, dose response (AID 1334); details: bead-based flow cytometry, Bodipy-FL-GTP binding to GST-Cdc42; at 100 µM (top of the series) unless noted
[3] = biological target: GTPase HRas (Homo sapiens) (UniProt P01112); assay: Ras wt fluorescent GTP loading blockade – biochemical, wildtype, multiplex bead flow cytometry, dose response (AID 1335;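 active = fitted half-maximal concentration within 10 nM to 100 µM, steepness 0.5 to 2, significant signal drop, low assay interference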); details: bead-based flow cytometry, Bodipy-GTP binding to GST-Ras; at 100 µM (top of the series) unless noted
GTPase HRas (Homo sapiens), sequence (P01112 whole entry, looked up): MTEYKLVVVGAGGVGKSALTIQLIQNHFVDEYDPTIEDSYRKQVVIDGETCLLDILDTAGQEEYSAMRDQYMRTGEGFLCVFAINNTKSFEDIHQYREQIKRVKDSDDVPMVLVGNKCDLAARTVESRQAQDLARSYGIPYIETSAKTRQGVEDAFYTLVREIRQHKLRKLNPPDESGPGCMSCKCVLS

[4] = system: Ras-related protein Rab-7a (dog), GTP binding; assay: blockers of fluorescent GTP binding to Rab7 – biochemical, wildtype, multiplex bead flow cytometry, dose response (AID 1336; call rule not given here)
[5] = biological target: Ras-related C3 botulinum toxin substrate 1 (Homo sapiens) (UniProt P63000); assay: inhibition of wildtype Rac1 nucleotide loading – biochemical, multiplex bead flow cytometry, dose response (AID 1340;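 active = dose curve with midpoint inside tested range, moderate steepness, plateau gap beyond fit error, low compound glow and bead-link interference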); details: GST-Rac1 beads, Bodipy-FL-GTP binding; at 100 µM (top of the series) unless noted
[6] = biological target: GTPase HRas (Homo sapiens) (UniProt P01112); assay: blockade of GTP loading onto mutant Ras – biochemical, activated mutant, multiplex bead flow cytometry, dose response (AID 1341;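 active = dose-response curve with midpoint inside the tested range, moderate steepness, significant amplitude and little compound fluorescence or bead-attachment interference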;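 also: GST-tagged constitutively activated Ras mutant immobilized on beads and multiplexed with other GTPases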)

SMILES	outcome [1]	fluorescence, percent of control (lower = inhibition) [2] [%]	GTP binding, percent of control [3] [%]	outcome [4]	GTP binding signal, raw median fluorescence (lower = inhibition) (MCF (arbitrary fluorescence units)) [5]	outcome [6]
Cc1ccc(C(=O)c2ccccc2C(=O)O)cc1	inactive	67.4	89.9	inactive	38.5	inactive
Nc1[nH]n2c(=O)c3c(nc2c1N=Nc1ccccc1)CCCC3	inactive	31	41.6	inactive	109	inactive
C/C(=N\NC(=O)CC1N=C(Cc2ccccc2)NNC1=O)c1ccc(Cl)cc1Cl (stereo not given)	inactive	90.1	160	inactive	175	inactive
COc1ccc(Cn2c(O)c(/C=N/NC(=O)c3cccnc3)c3ccccc3c2=O)cc1	inactive	17.2	68.9	inactive	63.7	inactive
CSc1ncccc1C(=O)OCC(=O)N1CCOCC1	inactive	84.4	160	inactive	170	inactive
CCc1ccc(Cn2nnc(C(=O)O)c2C(=O)O)cc1	inactive	58.5	82.3	inactive	30.7	inactive
COc1ccc(S(=O)(=O)n2oc(=O)cc2-c2ccccc2)cc1	inactive	42.2	90.8	inactive	248	inactive
O=C(COC(=O)c1ccc2c(c1[N+](=O)[O-])C(=O)c1ccccc1C2=O)NC1CC1	inactive	29.3	72.9	inactive	178	inactive
COc1cc(/C=N/NC(=O)Nc2cccc3nsnc23)cc(OC)c1OC	inactive	60.6	105	inactive	126	inactive
CNC(=S)N=Nc1c(O)[nH]c2ccccc12	inactive	36.2	47	inactive	128	inactive
CCc1ccc(OCc2cccc(C(=O)O)c2)cc1	inactive	58.6	87.5	inactive	32.6	inactive
CCCCCCCCCCCCCCCC(=O)Nc1cccc(C#CC(=O)c2ccc([N+](=O)[O-])cc2)c1	inactive	66	186	inactive	134	inactive
COc1ccc(C(=O)N/C(=C\c2cccc([N+](=O)[O-])c2)C(=O)Nc2cccc(C(=O)O)c2)cc1	inactive	35.1	78.2	inactive	162	inactive
Cc1ccccc1CSc1ncccc1C(=O)O	inactive	74.5	87.9	inactive	48.3	inactive
CSc1nc(Cc2ccccc2)cc(=O)[nH]1	inactive	36.3	80.4	inactive	273	inactive
COc1ccc(-c2cc(C(F)(F)F)c3c(n2)sc2c(O)cc(=O)[nH]c23)c(OC)c1	inactive	38.1	76.3	inactive	162	inactive
Cc1ccc(NC(=O)CS(=O)(=O)c2c[nH]c3ccccc23)c(C)c1	inactive	46	62.9	inactive	184	inactive
Cc1c(C(=O)N2CCc3ccccc3C2)oc2ccc(S(=O)(=O)N3CCCCCC3)cc12	inactive	56.2	76	inactive	274	inactive
COCCCNc1nc(=S)[nH]c2cc(OC)c(OC)cc12	inactive	32.5	41.5	inactive	99	inactive
NC(=S)N=Nc1c(O)[nH]c2c(Br)cc(Br)cc12	inactive	32.3	73	inactive	198	inactive

SMILES	outcome [1]	fluorescence, percent of control (lower = inhibition) [2] [%]	GTP binding, percent of control [3] [%]	outcome [4]	GTP binding signal, raw median fluorescence (lower = inhibition) (MCF (arbitrary fluorescence units)) [5]	outcome [6]
O=C(Cn1nc(-c2ccccc2)c2ccccc2c1=O)Nc1ccccn1	inactive	45.6	58.1	inactive	194	inactive
COc1cc2[nH]c(=S)nc(NC3CCCCCC3)c2cc1OC	inactive	26.4	60.9	inactive	148	inactive
CC1=CC(=O)C=C(C)C1=NOS(=O)(=O)c1ccccc1	inactive	29.6	81.2	inactive	223	inactive
O=C(O)Cc1coc2cc3c(cc12)CCC3	inactive	29.9	79.1	inactive	251	inactive
O=C(O)c1ccc(Nc2nc(-c3cccnc3)nc3ccccc23)cc1	inactive	27.9	66.3	inactive	142	inactive
Cc1ccc(S(=O)(=O)N2CC3(C)CN(S(=O)(=O)c4ccc(C)cc4)CC(C)(C2)C3O)cc1 (stereo not given)	inactive	50	61.9	inactive	204	inactive
COc1cc(/C=C(/C#N)c2nc3ccccc3[nH]2)ccc1OCc1ccc(C(=O)O)o1	inactive	21.9	59.6	inactive	116	inactive
CC(C)(C)NC(=O)CCN(/N=C/c1ccc([N+](=O)[O-])o1)C1=NS(=O)(=O)c2ccccc21	inactive	23.6	33.1	inactive	86.3	inactive
O=C(O)COc1ccccc1/C=N/NC(=O)c1cccc(S(=O)(=O)Nc2cccc(Cl)c2)c1	inactive	36.3	79.8	inactive	124	inactive
Cc1cc2[nH]c3c(c[n+](C)c4ccccc34)c2cc1C	inactive	35.5	78.4	inactive	253	inactive
O=C(COC(=O)/C=C/c1cccs1)Nc1ccc2ccccc2c1	inactive	43.2	58.6	inactive	183	inactive
O=C(COn1nnc2ccc(Cl)cc21)NCc1ccccc1	inactive	89.6	154	inactive	183	inactive
NC(=O)NOCc1ncc(C(F)(F)F)cc1Cl	inactive	36.2	81.2	inactive	274	inactive
COc1cc2nc(/C=C/c3ccc(N(C)C)cc3)sc2cc1SC	inactive	121	122	inactive	238	inactive
Cc1nnc(N2CCOCC2)c2nn(-c3cccc(Cl)c3)c(C)c12	inactive	204	209	inactive	306	inactive
O=C1/C(=C\c2ccc(-c3ccccc3Cl)o2)SC(=S)N1CC1CCCO1 (stereo not given)	inactive	29.8	35.9	inactive	116	inactive
FC(F)(F)c1cccc(NC(=S)NNC(=S)NCc2ccccc2)c1	inactive	30.7	81.8	inactive	222	inactive
COc1cccc(/C=C/C(=O)Nc2ccccc2N2CCOCC2)c1	inactive	33.2	83.5	inactive	243	inactive
Cc1cc(-c2nnc3n2N=C(c2ccc(-c4ccccc4)cc2)CS3)n[nH]1	inactive	31.3	72.4	inactive	172	inactive
Cc1ccc(S(=O)(=O)c2cc3c(=O)n4ccccc4nc3n(C)c2=N)cc1	inactive	31.2	65.8	inactive	158	inactive

SMILES	outcome [1]	fluorescence, percent of control (lower = inhibition) [2] [%]	GTP binding, percent of control [3] [%]	outcome [4]	GTP binding signal, raw median fluorescence (lower = inhibition) (MCF (arbitrary fluorescence units)) [5]	outcome [6]
Cc1ccc2c(c1)c1nnc(SCC(=O)Nc3cccc(Cl)c3C)nc1n2CC(=O)O	inactive	35.2	80.1	inactive	245	inactive
O=C1/C(=C/c2ccc(N3CCOCC3)o2)SC(=Nc2ccccc2)N1CCc1c[nH]c2ccccc12	inactive	104	114	inactive	242	inactive
CS(=O)(=O)Nc1ccc(Br)cc1C(=O)c1ccccc1	inactive	46.4	59	inactive	205	inactive
COc1ccc2[nH]c3nc(SCC(=O)Nc4ccc5c(c4)OCO5)nnc3c2c1	inactive	70.4	150	inactive	164	inactive
Nc1[nH]c(=S)nc2nc(-c3ccccc3)c(-c3ccccc3)nc12	inactive	33.9	81.4	inactive	198	inactive
COc1cc(/C=C(\C#N)c2nc3ccc(C)cc3[nH]2)cc([N+](=O)[O-])c1O	inactive	25.3	61.6	inactive	151	inactive
COc1ccc(-n2c(C)cc(/C=C3/SC(=S)N(C)C3=O)c2C)cc1	inactive	76.1	85.8	inactive	0	inactive
O=C(NCc1cccs1)c1cccn2c(=O)c3sccc3nc12	inactive	32.6	69.2	inactive	138	inactive
Cc1c(C=O)c2ccccn2c1C(=O)c1cccc([N+](=O)[O-])c1	inactive	31.4	76.8	inactive	242	inactive
Cn1c(=O)c2cc(S(=O)(=O)NCCC(=O)NCc3ccccc3Cl)ccc2n(C)c1=O	inactive	64	109	inactive	122	inactive
COc1ccccc1OCCn1cc(C(=O)O)c2ccc(Cl)cc21	inactive	57	201	inactive	61.4	inactive
CCn1c(=N)c(S(=O)(=O)c2ccc(C)cc2)cc2c(=O)n3ccccc3nc21	inactive	36.8	79.5	inactive	174	inactive
COc1ccc(CN2CCN(CCc3ccccc3)C(CCO)C2)c(O)c1 (stereo not given)	inactive	40.6	82.3	inactive	265	inactive
O=C(C#Cc1ccccc1F)c1ccc([N+](=O)[O-])cc1	inactive	49.8	179	inactive	104	inactive
Cc1ccc(C(=O)c2ccccc2C(=O)O)cc1C	inactive	113	141	inactive	93.5	inactive
C=CCSc1nc(N)c(C#N)c(-c2ccc(C)cc2)c1C#N	inactive	35	83.1	inactive	262	inactive
Cc1cc(NCc2sc(C(=O)O)cc2C)ccc1Br	inactive	57.8	81.7	inactive	33.8	inactive
Fc1cccc(CSc2ccc3nnc(-c4cccnc4)n3n2)c1	inactive	33.8	73.3	inactive	183	inactive
COc1cc(N2CCCC2)c(OC)cc1/C=c1/sc2nc3ccccc3n2c1=O	inactive	76	82	inactive	195	inactive
COc1cc(/C=N/Nc2nncn2/N=C/c2ccc(O)c(OC)c2)ccc1O	inactive	30.7	68.3	inactive	147	inactive
